Here are results for 27 molecules from PubChem BioAssay (EPA / NIEHS).

Each structure is given as a SMILES string. Active and inactive are the calls of the source. The calls were made as follows: active = hit-call score of the fitted dose curve at least 0.9, where 1 is the maximum; inactive = score below 0.9.

A short description of the assay: CCTE_Shafer_MEA_acute_per_network_burst_spike_number_std: CCTE's Neural Acute Assay for Standard Deviation of Number of Spikes in a Network Burst, Shafer Lab (AID 2284020).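 Also: fitted for decrease in spike-number SD versus DMSO so actives lower it.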 The protocol:
CCTE_Shafer_MEA_acute assay is conducted using Axion Biosystems 48 well microelectrode array (MEA) plates and Maestro recording system. Each well of the MEA plate contains a grid of 16 microelectrodes embedded in the culture surface. Electrically active cells, such as neurons, can be cultured over the electrodes, and electrical activity in these cells can be recorded extracellularly. The spontaneous firing of neurons is captured from each electrode on a microsecond timescale providing both temporally and spatially precise data. […] The CCTE_Shafer_MEA_acute assay uses primary cultures of rat cortical neurons. As these cultures mature over time, neural networks develop functional activity and form cohesive networks in which electrical activity can be highly coordinated. Baseline 40-minute recordings are made on days post-plating 13 or 15, followed by a secondary 40-minute recording after chemical exposure.CCTE_Shafer_MEA_acute_per_network_burst_spike_number_std is a component of the CCTE_Shafer_MEA_acute assay. It measures the standard deviation of the number of spikes (action potential firings) in a network burst (temporally-clustered group of spikes across multiple electrodes) during a recording in a microelectrode array (MEA) using Axion Biosystems Maestro 768 channel amplifier with the AxIS adaptive spike detector. The recordings before and after chemical treatment are used to calculate a percent change in the standard deviation of the number of spikes in network bursts in each well.Data from the assay component CCTE_Shafer_MEA_acute_burst_spike_number_std was analyzed into 1 assay endpoint. This assay endpoint, CCTE_Shafer_MEA_acute_burst_spike_number_std, was analyzed in the negative analysis fitting direction relative to DMSO as the negative control and baseline of activity. Using a type of functional reporter, gain or loss-of-signal activity can be used to understand electrical activity.
Spontaneous activity in the cortical cultures was recorded using an Axion Biosystems Maestro 768 channel amplifier and Axion Integrated Studios (AxIS) v1.8 (or later) software. The amplifier recorded from all channels simultaneously (gain = 1200 x; sampling rate = 12.5 kHz/channel): raw signals were filtered with a Butterworth band-pass filter (300-5000 Hz), which filters out slower local field potentials leaving only fast potentials, i.e., "spikes", arising from extracellular currents associated with action potentials (Pine 2006; Wheeler and Nam 2011). On-line spike detection of filtered signals was conducted with the AxIS adaptive spike detector, using a threshold of 8x the root mean squared (rms) noise on each channel. Any electrodes with rms noise levels greater than 5 uV were grounded (e.g., no data were recorded). Once grounded, an electrode was grounded for the duration of the experiment. All recordings were conducted at 37 C. Wells were deemed usable if on the day of the exposure >/= 10 electrodes were active (defined as >/= 5 spikes/min). On DIV 13 or 15, a minimum of three wells from one cortical culture preparation were treated with each compound (0.03-40 uM). Prior to recording baseline activity, each mwMEA plate was placed in the Maestro at 37 C and allowed to sit for 20 min while firing rates stabilized. Baseline activity (40 min) was recorded before the addition of each compound. An additional 40 min of spontaneous activity was recorded in the presence of each compound. Changes in network parameters relative to baseline were assessed following compound treatment.
Consider `Nc1nc(N)c2nc(CNc3ccc(C(=O)N[C@@H](CCC(=O)O)C(=O)O)cc3)cnc2n1`, for which the call was inactive.

In the case of `CN1CCCC1=O`, the molecule was classed as inactive.

For the molecule `CNCc1cc(F)ccc1Oc1ccc(Cl)c(Cl)c1`, the AC50 was 31.7 µM (active).

In the case of `CCCCCCCCCCCCCCCCCC(=O)O`, the outcome was inactive.

For `Cc1ccc(C)c(O)c1C`, the molecule was classed as inactive.

`Clc1cc(Cl)c(Cl)cc1Cl`: the result was inactive.

Take `c1cc(-c2ccncc2)ccn1`: the result was inactive.

For `CC(C)(C)c1cc(O)c(C(C)(C)C)cc1O`, the AC50 is 30.7 µM (active).

For `CN[C@H]1CC[C@@H](c2ccc(Cl)c(Cl)c2)c2ccc(S(N)(=O)=O)cc21`, the AC50 is 20 µM (active).

As to `O=C(O)CCCCC(=O)O`, the molecule was called inactive.

Regarding `C[Si]1(C)O[Si](C)(C)O[Si](C)(C)O[Si](C)(C)O1`, the outcome was inactive.

Take `Cc1ccc(C(C)C)c(O)c1`: the result was inactive.

Regarding `C=CCc1ccc(O)c(OC)c1`, the result was inactive.

As for `CC(=O)Oc1ccccc1C(=O)O`, the outcome was inactive.

For `CCCCCCCCCCO`, the molecule was called inactive.

Take `Cc1ccc2ncccc2c1`: the call was inactive.

Take `Nc1ccc2c(c1)C(=O)c1ccccc1C2=O`: the outcome was inactive.

For `NS(=O)(=O)c1cc2c(cc1Cl)NCNS2(=O)=O`, the result was inactive.

On to `FC(F)(F)C(F)(F)C(F)(F)C(F)(F)C(F)(F)C(F)(F)CCI`, for which the call was inactive.

Consider `NCC1(Cc2noc(=O)[nH]2)CCCCC1`, for which the molecule was called inactive.

With `CC(=O)C(C)=CC1C(C)=CCCC1(C)C` (configuration not stated), the outcome was inactive.

Take `CCOC(=O)C(C)(C)Oc1ccc(Cl)cc1`: the outcome was inactive.

As to `COc1ccc2c(c1)c(CC(=O)O)c(C)n2C(=O)c1ccc(Cl)cc1`, the outcome was inactive.

`CCCc1cc(=O)[nH]c(=S)[nH]1`: the molecule was called inactive.

In the case of `Nc1ccccc1N`, the molecule was classed as inactive.

`C=CCOC(=O)c1ccccc1C(=O)OCC=C`: the outcome was inactive.

Consider `COc1ccc(S(=O)(=O)N2C(=O)[C@@](c3ccccc3OC)(N3C[C@H](O)C[C@H]3C(=O)N(C)C)c3cc(Cl)ccc32)c(OC)c1`, for which the call was inactive.
